From PubChem BioAssay come the findings set out here.

Activity calls are given as the source filed them.

Assay [1] in a line: anti-His antibody binders, primary screen, artefact control for SMM control protein annotation, biochemical, small-molecule microarray, 635 nm fluorescence (AID 1128).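 Further: score merges feature fluorescence with signal-to-noise for each printed compound spot.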 The note with it: anti-His Alexa647 antibody binding, higher = more signal.
Assay [2] deals with Human papillomavirus type 1a E7 protein (residues 1-88). Kind of assay: HPV1a E7 small-molecule binders, primary screen, biochemical, small-molecule microarray, residues 1-88, 635 nm (AID 1129). As to conditions: small-molecule microarray binding, fluorescence 635 nm; higher = more signal.
The target of assay [3] is Focal adhesion kinase 1 (Homo sapiens) (UniProt Q05397). The assay can be described thus: small-molecule microarray binders of FAK, primary screen, biochemical, 635/667 nm fluorescence, BSA, DTT (AID 1130).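 Further: composite of spot emission at 667 nm and signal to noise over triplicate slides.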 The note with it: PTK2 binding, 635 nm fluorescence, higher = more signal.
Sequence of Focal adhesion kinase 1 (Homo sapiens) (Q05397 whole entry, looked up): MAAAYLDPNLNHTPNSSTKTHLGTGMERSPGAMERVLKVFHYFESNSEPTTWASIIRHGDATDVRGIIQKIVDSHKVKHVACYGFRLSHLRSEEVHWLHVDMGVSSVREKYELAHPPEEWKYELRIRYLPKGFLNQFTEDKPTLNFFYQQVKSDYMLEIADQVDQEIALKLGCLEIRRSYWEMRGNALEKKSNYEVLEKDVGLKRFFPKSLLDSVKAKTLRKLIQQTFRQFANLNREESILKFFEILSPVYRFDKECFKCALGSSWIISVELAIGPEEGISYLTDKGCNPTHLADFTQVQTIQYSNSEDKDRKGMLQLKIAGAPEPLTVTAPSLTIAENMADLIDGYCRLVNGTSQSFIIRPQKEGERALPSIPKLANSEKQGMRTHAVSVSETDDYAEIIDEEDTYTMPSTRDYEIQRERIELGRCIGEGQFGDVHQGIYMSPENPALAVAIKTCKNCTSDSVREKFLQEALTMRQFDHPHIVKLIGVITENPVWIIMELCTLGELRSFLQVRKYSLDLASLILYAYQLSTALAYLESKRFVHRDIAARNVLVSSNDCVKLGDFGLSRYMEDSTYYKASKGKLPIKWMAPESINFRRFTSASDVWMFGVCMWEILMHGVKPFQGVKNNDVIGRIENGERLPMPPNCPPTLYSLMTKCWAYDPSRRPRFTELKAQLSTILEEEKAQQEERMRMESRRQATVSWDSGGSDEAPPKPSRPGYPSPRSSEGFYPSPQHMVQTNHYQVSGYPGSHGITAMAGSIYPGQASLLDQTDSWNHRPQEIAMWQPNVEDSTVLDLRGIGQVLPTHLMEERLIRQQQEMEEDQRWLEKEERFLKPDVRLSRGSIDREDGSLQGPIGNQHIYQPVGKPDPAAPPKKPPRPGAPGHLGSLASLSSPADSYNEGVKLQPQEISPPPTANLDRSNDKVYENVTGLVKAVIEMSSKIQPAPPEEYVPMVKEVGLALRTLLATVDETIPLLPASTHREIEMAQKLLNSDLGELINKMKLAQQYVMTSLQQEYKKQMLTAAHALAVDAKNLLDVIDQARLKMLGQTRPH
For assay [4], the system named is Fibrinogen (Alexa647-labelled). The assay can be described thus: fibrinogen binders on compound microarrays, profiling panel, artefact control for SMM control-protein annotation, biochemical, small-molecule microarray, 635/667 nm fluorescence (AID 1131).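 Further: z-score merges 667 nm fluorescence with per-spot signal-to-noise over triplicate slides.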 As to conditions: fibrinogen-A647 binding fluorescence, higher = more signal.
Assay [5] addresses Follistatin (Homo sapiens) (UniProt P19883). Kind of assay: follistatin binders on small-molecule microarrays, primary screen, biochemical, small-molecule microarray, 635/667 nm fluorescence (AID 1132). As to conditions: FST binding, 635 nm fluorescence, higher = more signal.
Assay [6] has as its target Fibroblast growth factor 2 (Homo sapiens) (UniProt P09038). Kind of assay: FGF2 binders on small-molecule microarrays, primary screen, biochemical, small-molecule microarray, 635/667 nm fluorescence (AID 1133). As to conditions: small-molecule microarray binding, FGF2, fluorescence 635/667; higher = more signal.
A short description of assay [7]: mitochondrial membrane potential change in A549 cells, profiling panel, cell-based, JC-1 fluorescence, basal, 24 h, 100 nL (AID 1138).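 Further: A549 lung adenocarcinoma cells under basal conditions with no added stimulus; test concentration not given here.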 The note with it: higher = more signal.
In another assay the test system is Lefty1. The assay can be described thus: Lefty1 binders on small-molecule microarrays, primary screen, biochemical, small-molecule microarray, 635/667 nm fluorescence (AID 1139). The note with it: small-molecule microarray binding, fluorescence 635/667; higher = more signal.
Assay [8] concerns wheat germ agglutinin (Triticum aestivum), Alexa647-labelled. The assay can be described thus: wheat germ agglutinin binders on compound microarrays, profiling panel, artefact control for SMM control-protein annotation, biochemical, small-molecule microarray, 635/667 nm fluorescence (AID 1140).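 Further: score merges 667 nm feature emission with signal to noise over triplicate slides.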 As to conditions: WGA-A647 binding, 635 nm fluorescence, higher = more signal.
In assay [9] the target is Luciferin 4-monooxygenase (Photinus pyralis) (UniProt P08659). The assay can be described thus: firefly luciferase enzyme inhibitors, primary screen, biochemical, luminescence, purified enzyme, 2006 set (AID 1141).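 Further: cell-free assay with purified firefly luciferase at 100 ng per well in PBS; test concentration not given here.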 As to conditions: SteadyGlo luminescence, 30 min, higher = more signal, called active from +8 up or from −8 down.
Sequence of Luciferin 4-monooxygenase (Photinus pyralis) (P08659 whole entry, looked up): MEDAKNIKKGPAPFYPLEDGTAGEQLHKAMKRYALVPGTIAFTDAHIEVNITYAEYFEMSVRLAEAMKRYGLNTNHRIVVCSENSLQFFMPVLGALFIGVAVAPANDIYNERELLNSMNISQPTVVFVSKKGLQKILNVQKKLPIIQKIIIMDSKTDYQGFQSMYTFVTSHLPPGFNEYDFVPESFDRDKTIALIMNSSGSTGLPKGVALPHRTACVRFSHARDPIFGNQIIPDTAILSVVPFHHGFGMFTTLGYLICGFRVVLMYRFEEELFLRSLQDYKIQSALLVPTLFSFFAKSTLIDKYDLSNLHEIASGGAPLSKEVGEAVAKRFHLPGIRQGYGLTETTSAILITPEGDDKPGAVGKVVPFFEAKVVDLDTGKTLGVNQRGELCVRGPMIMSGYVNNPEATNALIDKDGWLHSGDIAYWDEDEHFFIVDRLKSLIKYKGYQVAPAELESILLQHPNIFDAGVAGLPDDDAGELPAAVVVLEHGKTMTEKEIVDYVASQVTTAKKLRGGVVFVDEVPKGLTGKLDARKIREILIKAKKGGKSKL

Sequence of Follistatin (Homo sapiens) (P19883 whole entry, looked up): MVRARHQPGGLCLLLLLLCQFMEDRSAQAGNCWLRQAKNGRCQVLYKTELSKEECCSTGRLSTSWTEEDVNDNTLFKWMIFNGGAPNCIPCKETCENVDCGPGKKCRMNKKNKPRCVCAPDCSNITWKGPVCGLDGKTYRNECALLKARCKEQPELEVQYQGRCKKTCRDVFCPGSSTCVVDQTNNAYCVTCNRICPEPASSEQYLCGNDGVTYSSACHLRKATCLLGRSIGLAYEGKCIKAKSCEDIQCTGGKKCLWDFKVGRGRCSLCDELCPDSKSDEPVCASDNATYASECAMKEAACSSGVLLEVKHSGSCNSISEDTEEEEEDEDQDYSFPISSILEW
Sequence of Fibroblast growth factor 2 (Homo sapiens) (P09038 whole entry, looked up): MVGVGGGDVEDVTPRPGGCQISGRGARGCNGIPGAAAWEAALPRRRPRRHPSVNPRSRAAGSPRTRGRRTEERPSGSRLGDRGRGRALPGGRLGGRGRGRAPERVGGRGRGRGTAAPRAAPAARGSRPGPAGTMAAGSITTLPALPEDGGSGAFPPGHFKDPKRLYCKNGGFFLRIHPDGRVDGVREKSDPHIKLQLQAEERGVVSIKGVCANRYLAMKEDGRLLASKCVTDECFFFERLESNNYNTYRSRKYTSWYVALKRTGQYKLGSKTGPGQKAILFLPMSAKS

As to `CN1C(=O)C2C=CC(C(O)C3CCCCC3)N(N(c3ccccc3)c3ccccc3)C2C1=O` (stereo not given), the composite z-score in assay [1] was -0.392; in assay [2], -1.14; in assay [3] it was 0.0064; in [4] it was -0.702; in [5] it was -0.885; in assay [6] it was -0.732. The composite z-score with Lefty1 is -1.6; in assay [8], 0.517. Moreover, the z-score in assay [7] is 0.131; in assay [9] it was 0.135 (inactive).
Turning to `COc1cccc(C)c1NC(=O)O[C@H]1[C@H](OC(=O)Nc2ccccc2)[C@H](OC(=O)Nc2ccccc2)[C@@H](OC)O[C@@H]1CO`, the composite z-score in [1] was 1.44; in assay [2], 1.26; in [3] it was 1.01; in assay [4] it was 0.442; in assay [5], 0.615; in [6] it was -0.21. Besides, the composite z-score was -0.337 with Lefty1 and 0.861 in [8]. Moreover, the z-score in [7] was 0.138; in assay [9] it was -0.852 (inactive).
On to `O=C1C[C@@](C(=O)NCc2ccccc2)(c2ccc([N+](=O)[O-])cc2)[C@@H](c2ccc(CO)cc2I)N1C1CCCCC1`, for which the composite z-score in assay [1] worked out at 1.12; in [2], 1.2; in assay [3], 0.532; in assay [4] it was 0.805; in [5], 1.43; in assay [6], 1.25. Besides, the composite z-score turned out to be 0.721 in the assay with Lefty1 and 0.411 in assay [8]. The z-score in assay [7] is -0.0219; in [9], -1.2 (inactive).
As to `CC1C=C(CCCO)C=C(C(=O)OCCS(C)(=O)=O)C(C(=O)OCCS(C)(=O)=O)=CN1Cc1cccc(OC(F)(F)F)c1` (stereo not given), the composite z-score in assay [1] is 1; in assay [2], 0.799; in [3], -0.0696; in assay [4], 1.02; in [5], 0.0361; in assay [6], -0.356. For the same compound, the figures for the composite z-score (in the assay with Lefty1; in [8]) were -0.309 and 0.785, respectively. Further, the z-score was 0.848 in assay [7] and -0.234 (inactive) in assay [9].
Consider `CN(C)C(=O)[C@@]1(CCS(=O)(=O)c2ccccc2)N=C(c2ccc(OCCCO)cc2)O[C@H]1c1ccccc1CN=[N+]=[N-]`, for which the composite z-score turned out to be 1.78 in assay [1]; 1.25 in assay [2]; 0.642 in [3]; 1.06 in assay [4]; 0.871 in assay [5]; 0.513 in [6]. The composite z-score was 0.49 in the assay on Lefty1 and 0.915 in assay [8]. In addition, the z-score was -0.0571 in [7] and 0.628 (inactive) in assay [9].
Consider `C[C@]12C(=O)N(CCCO)[C@@H]3C(=O)N(c4ccc(Cl)cc4)CC=CC31O[C@@H]1/C=C\CCCOC(=O)C12` (stereo not given in full), for which the composite z-score was 2.25 in [1]; -0.549 in assay [2]; 0.438 in assay [3]; -2.51 in [4]; -0.804 in assay [5]; -1.72 in assay [6]. The composite z-score is -0.68 with Lefty1 and 1.13 in assay [8]. Also, the results for the z-score in assay [7] and in assay [9] were 0.202 and -0.299 (inactive), respectively.
Take `NC(=O)NCC#Cc1ccc2c(c1)[C@]1(C(=O)N2)[C@H](c2ccc(O)cc2)N2[C@H](c3ccccc3)[C@H](c3ccccc3)OC(=O)[C@H]2[C@@H]1C(N)=O`: the composite z-score is 0.184 in assay [1]; -1.21 in assay [2]; -0.549 in [3]; -0.934 in assay [4]; -0.0645 in assay [5]; -0.219 in [6]. The values for the composite z-score (in the assay on Lefty1; in assay [8]) were -0.295 and -0.784, respectively. Besides, the z-score in assay [7] is -0.65; in [9], -0.22 (inactive).
In the case of `CCCNC(=O)[C@@]1(Sc2ccc(C)cc2)CC(=O)N(Cc2ccccc2)[C@@H]1c1ccc(CO)cc1I`, the composite z-score is 0.381 in assay [1]; 0.561 in [2]; 0.0147 in [3]; -0.122 in assay [4]; 1.38 in [5]; 1.16 in assay [6]. The composite z-score worked out at 0.427 with Lefty1 and 0.996 in [8]. For the same compound, the results for the z-score in [7] and in [9] were 0.651 and 0.0043 (inactive), respectively.
Regarding `CC(C)NC(=O)[C@@H]1c2ccccc2C(=O)N(Cc2cc(C(F)(F)F)cc(C(F)(F)F)c2)[C@H]1c1ccc(CO)cc1`, the composite z-score is 0.913 in assay [1]; 1.16 in [2]; 0.528 in assay [3]; 0.936 in [4]; 1 in [5]; 0.507 in assay [6]. Also, the results for the composite z-score (with Lefty1; in [8]) were 0.312 and 0.375, respectively. Also, the z-score is 1.98 in [7] and 0.487 (inactive) in assay [9].
On to `CCCC=C(CCC)[C@@H](NS(=O)(=O)CC)c1ccccc1`, for which the composite z-score in [1] was 0.365; in assay [2] it was 1.18; in [3] it was 0.655; in [4] it was 0.976; in assay [5], 0.322; in [6] it was 0.152. Moreover, the composite z-score was -0.346 in the assay with Lefty1 and 0.265 in assay [8]. The figures for the z-score in [7] and in assay [9] were -1.72 and 2.1 (inactive), respectively.
As for `[N-]=[N+]=Nc1ccccc1C[C@]1(C(=O)NCCN2CCOCC2)N=C(c2ccc(OCCCO)cc2)O[C@H]1c1ccccc1N=[N+]=[N-]`, the composite z-score in [1] was 1.55; in assay [2], 1.24; in [3], -0.0277; in assay [4], 0.94; in assay [5], 1.39; in assay [6], 1.65. In addition, the composite z-score in the assay with Lefty1 amounted to 0.499; in [8] it was 0.687. The z-score was 2.42 in [7] and -5.36 (inactive) in assay [9].
For `COC(=O)[C@H]1N=C(c2ccc(OCCCO)cc2)O[C@H]1c1ccccc1CN=[N+]=[N-]`, the composite z-score was 0.96 in assay [1]; -0.189 in assay [2]; 0.605 in assay [3]; 0.825 in [4]; 0.107 in assay [5]; -0.372 in assay [6]. Besides, the composite z-score with Lefty1 was -0.139; in [8], 0.434. Also, the z-score in assay [7] is 0.758; in assay [9], -8.1 (active).
With `CN1C(=O)C2C=CC(C(O)COCc3ccccc3)N(Nc3ccccc3)C2C1=O` (stereo not given), the composite z-score was 0.563 in assay [1]; 0.593 in assay [2]; 0.324 in assay [3]; 0.711 in assay [4]; 0.433 in assay [5]; -0.11 in [6]. Moreover, the composite z-score is 0.135 in the assay with Lefty1 and 0.681 in assay [8]. The values for the z-score in assay [7] and in assay [9] were 1.64 and 0.982 (inactive), respectively.
Turning to `Cc1ccc(F)cc1S(=O)(=O)N[C@@H]1CCN(C(=O)c2ccc(OC(C)C)cc2)C1`, the composite z-score is 1.42 in assay [1]; 1.16 in [2]; 0.485 in assay [3]; 0.371 in [4]; 0.485 in assay [5]; 1.24 in assay [6]. Moreover, the composite z-score was determined as 0.913 with Lefty1 and 0.557 in [8]. Further, the figures for the z-score in assay [7] and in assay [9] were 0.946 and -0.457 (inactive), respectively.
With `CCCC=C(CCC)[C@@H](NS(=O)(=O)c1ccccc1)c1ccc(C(F)(F)F)cc1`, the composite z-score in [1] is 0.438; in [2], 1.21; in [3] it was 1.03; in assay [4], 0.979; in [5] it was 0.831; in assay [6] it was -0.0779. The composite z-score in the assay on Lefty1 worked out at 0.219; in assay [8] it was 0.72. For the same compound, the results for the z-score in assay [7] and in [9] were -1.64 and 2.08 (inactive), respectively.
Turning to `NC(=O)NCC#Cc1ccc2c(c1)[C@]1(C(=O)N2)[C@H](c2ccc(OCCO)cc2)N2[C@H](c3ccccc3)[C@H](c3ccccc3)OC(=O)[C@H]2[C@@H]1C(=O)N1CCN(c2ncccn2)CC1`, the composite z-score is -0.192 in assay [1]; 0.973 in assay [2]; 0.0718 in [3]; 0.879 in assay [4]; 1.34 in assay [5]; 0.502 in assay [6]. Also, the figures for the composite z-score (in the assay with Lefty1; in assay [8]) were 1.08 and 0.444, respectively. The z-score in [7] is -1.1; in assay [9] it was -1.33 (inactive).
